In PubChem BioAssay (Tox21):
Results filed as inconclusive are left out. Entries that show only a call come without a potency. The source made the active and inactive calls. Calls come from the whole dose curve; as a rule, active = well fitted activation curve with a large enough effect in the signal ratio in the repeat runs (not every such curve was filed as active); inconclusive = weak or mixed curves, or effect the other way; inactive = flat fitted curve, though single readings scatter; the % refers to the signal ratio.

What follows are molecules tested against Estrogen receptor beta (Homo sapiens) (UniProt Q92731) (assay: qHTS assay to identify small molecule agonists of the estrogen receptor beta (ER-beta) signaling pathway (AID 1259377)). Settings: ER-beta-UAS-bla HEK293T, beta-lactamase FRET ratio, 16 h; series mostly up to 92.4 µM.
Excerpt: U.S. Tox21 Program National Center for Advancing Translational Sciences [NCATS] NIH Chemical Genomics Center [NCGC] U.S. Environmental Protection Agency [EPA] National Institutes of Environmental Health Sciences [NIEHS] National Toxicology Program [NTP] U.S. Food and Drug Administration [FDA] Tox21 Assay Overview: Estrogen receptor (ER), a nuclear hormone receptor, plays an important role in development, metabolic homeostasis and reproduction. Two subtypes of ER, ER-alpha and ER-beta, have similar expression patterns with some uniqueness in both types. Endocrine disrupting chemicals (EDCs) and their interactions with steroid hormone receptors like ER causes disruption of normal endocrine function. To identify the compounds that activate ER signaling, an ER beta-UAS-bla GripTite cell line (Life technologies, Madison, WI, USA) containing a beta-lactamase reporter gene under the control of an Upstream Activator Sequence (UAS) was used to screen Tox21 10K compound library.
Tox21 Assay Protocol Summary: ER-beta-UAS-bla HEK293T cells were dispensed at 2,000 cells/5 uL of assay medium containing 2% charcoal stripped FBS per well into black wall/clear-bottom 1536-well plates using a Multidrop Combi (ThermoFisher Scientific, Waltham, MA) dispenser. After the assay plates were incubated at a 37C and 5% CO2 for 6 hr, 23 nL of compounds dissolved in DMSO, positive controls or DMSO only was transferred to the assay plate by a Pintool station (Kalypsys, San Diego, CA). The plates were incubated at 37C and 5% CO2 for 16 hr. Then 1 uL of LiveBLAzerTM B/G FRET substrate was added using a BioRAPTR FRD (Flying Reagent Dispenser, Aurora Discovery, San Diego, CA). After the plates were incubated at room temperature for 2 hours, fluorescence intensity was measured by an Envision plate reader (PerkinElmer, Shelton, CT).
Potency is the fitted concentration of half-maximal effect.

Estrogen receptor beta (Homo sapiens), sequence (Q92731 whole entry, looked up): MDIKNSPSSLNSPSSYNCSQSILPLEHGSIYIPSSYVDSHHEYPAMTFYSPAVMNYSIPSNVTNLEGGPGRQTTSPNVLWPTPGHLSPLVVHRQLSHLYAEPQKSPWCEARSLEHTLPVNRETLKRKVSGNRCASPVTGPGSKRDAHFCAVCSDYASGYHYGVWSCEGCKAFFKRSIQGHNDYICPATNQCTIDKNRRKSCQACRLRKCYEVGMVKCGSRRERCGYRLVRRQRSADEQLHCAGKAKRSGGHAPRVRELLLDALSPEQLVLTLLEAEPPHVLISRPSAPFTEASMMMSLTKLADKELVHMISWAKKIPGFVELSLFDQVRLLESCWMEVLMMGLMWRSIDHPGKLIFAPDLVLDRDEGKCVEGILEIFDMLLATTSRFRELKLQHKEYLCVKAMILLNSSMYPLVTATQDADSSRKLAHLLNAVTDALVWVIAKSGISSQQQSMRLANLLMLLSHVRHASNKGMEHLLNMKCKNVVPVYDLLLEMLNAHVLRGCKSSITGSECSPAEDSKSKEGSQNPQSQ

Row | SMILES | Potency
1 | O=C(O)c1ccc(Cl)c(Cl)c1 | inactive
2 | CCc1cc(Cc2cc(CC)c(N)c(CC)c2)cc(CC)c1N | inactive
3 | O=C1CCCCCN1SSN1CCCCCC1=O | inactive
4 | Cc1cccc(S(=O)(=O)O)c1C | inactive
5 | CC1(C)CCC(C)(C)c2cc(C(=O)Nc3ccc(C(=O)O)cc3)ccc21 | inactive
6 | Cc1cc(O)c(Cl)c(C)c1Cl | inactive
7 | CCCCCCCCOC(=O)c1ccc(O)cc1 | inactive
8 | CC(C)C(C)(C)C(C)(C)C(C)(C)S | inactive
9 | CCCCCOC(=O)CCCC | inactive
10 | C[C@H]1[C@H]2CC[C@H]3[C@@H]4CC=C5C[C@@H](N(C)C)CC[C@]5(C)[C@H]4CC[C@]23CN1C | inactive
11 | O=C1c2c(O)ccc(Nc3ccc(CCO)cc3)c2C(=O)c2c([N+](=O)[O-])ccc(O)c21 | inactive
12 | C/C=C(\C)C(=O)OCc1ccccc1 | inactive
13 | CC(=O)OCC(C)OC(C)=O (stereo not given) | inactive
14 | O=[N+]([O-])c1ccccc1Nc1ccccc1 | inactive
15 | CCC(Cl)C(Cl)C(Cl)CC(Cl)C(Cl)C(C)Cl (stereo not given) | inactive
16 | CCCCCOc1ccccc1/C(=C\SC)n1ccnc1 | inactive
17 | CCCCN1C(=O)[C@@H]([C@H](O)C2CCCCC2)NC(=O)C12CCN(Cc1ccc(Oc3ccc(C(=O)O)cc3)cc1)CC2 | inactive
18 | O=C(O)c1c(Cl)cccc1Cl | inactive
19 | S=c1[nH]c2ccccc2s1 | inactive
20 | O=c1[nH]sc2ccccc12 | inactive

Row | SMILES | Potency
21 | CNC(=O)c1ccccc1 | inactive
22 | CC(=O)SC[C@@H](Cc1ccccc1)C(=O)NCC(=O)OCc1ccccc1 | inactive
23 | NNc1nc(-c2ccc([N+](=O)[O-])cc2)cs1 | inactive
24 | Clc1ccccc1C(c1ccccc1)(c1ccccc1)n1ccnc1 | inactive
25 | CC(C)(C)C(=O)OCOC(=O)[C@@H]1N2C(=O)[C@@H](NC(=O)[C@H](N)c3ccccc3)[C@H]2SC1(C)C | inactive
26 | CSc1cnc(C)cn1 | inactive
27 | CC(=O)S[C@@H]1CC2=CC(=O)CC[C@]2(C)[C@H]2CC[C@@]3(C)[C@@H](CC[C@@]34CCC(=O)O4)[C@H]12 | inactive
28 | CC(C)(C)c1ccc(C(=O)CCCN2CCC(OC(c3ccccc3)c3ccccc3)CC2)cc1 | inactive
29 | C[C@]12CCC(=O)C=C1CC[C@@H]1[C@@H]2[C@@H](O)C[C@@]2(C)[C@H]1CC[C@]2(O)C(=O)COC(=O)CCC(=O)O | inactive
30 | CN(C)CCCOC1(Cc2ccccc2)CCCCCC1 | inactive
31 | Nc1ccc2cc(S(=O)(=O)O)cc(O)c2c1N=Nc1ccccc1C(F)(F)F | inactive
32 | CCCCCCCCCCCCCCCS(=O)(=O)Oc1ccccc1 | inactive
33 | CN(C)C(=O)C1(N2CCCCC2)CCN(CC[C@@]2(c3ccc(Cl)c(Cl)c3)CN(C(=O)c3ccccc3)CCO2)CC1 | inactive
34 | O=C(NOCC1CC1)c1ccc(F)c(F)c1Nc1ccc(I)cc1Cl | inactive
35 | N/C(=N\N=C\c1ccc(Cl)cc1)N/N=C/c1ccc(Cl)cc1 | inactive
36 | CCCCCCCCS(=O)C(C)Cc1ccc2c(c1)OCO2 (stereo not given) | inactive
37 | Fc1ccc(C(c2ccc(F)cc2)N2CCN(C/C=C/c3ccccc3)CC2)cc1 | inactive
38 | CC[C@H](c1ccc(O)cc1)[C@@H](CC)c1ccc(O)cc1 | 1.1 nM (active)
39 | CCC(N)(CO)CO | inactive
40 | C=C(C)C(=O)OCC[N+](C)(C)C | inactive
